Results published in PubChem BioAssay AID1159580 (chemical genetic matrix, 2015).
Several values for one entry are separate records, joined by “and”; a condition that tells them apart may be missing. Equal entries are not always repeated. Screen size: about 5,500 compounds; about 2,000 (36%) were called active. Another 18% or so got no clear call; they are omitted. Cut-off read from the data, not from the text of the source: active = normalized growth mostly below about 0.91 (no sharp cut-off); inconclusive = no clear call, values can overlap the other calls; inactive = mostly above about 0.92. Some of the results follow.

Test: chemical genetic growth profiling, strain panel (AID 1159580);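 note: tested at 20 µM; growth read once vehicle control cultures reached saturation at 30 °C; 1 = growth at the plate median or of vehicle wells; lower values mean less growth of the strain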
Details: S. cerevisiae deletion strains, growth OD

Measured: normalized growth

NC1(C(=O)O)CCCC1
inactive: locus YAL013W, strain DEP1, hits give low values 1 | locus YAL021C, strain ccr4, hits give low values 1.01 | locus YAL026C, strain drs2, hits give low values 1.02 | locus YAL030W, strain snc1, hits give low values 1.02 | locus YBL061C, strain skt5, hits give low values 1.01 | locus YBR009C, strain hhf1, hits give low values 1 | locus YBR021W, strain FUR4, hits give low values 0.989 | locus YBR023C, strain chs3, hits give low values 1.02 | locus YBR171W, strain sec66, hits give low values 1.03 | locus YBR229C, strain ROT2, hits give low values 1.01 | locus YBR231C, strain swc5, hits give low values 1.02 | locus YBR279W, strain paf1, hits give low values 1.01 | locus YCL011C, strain gbp2, hits give low values 1.02 | locus YCL016C, strain dcc1, hits give low values 1.01 | locus YCL029C, strain bik1, hits give low values 1.02 | locus YCL061C, strain MRC1, hits give low values 1.02 | locus YCL069W, strain vba3, hits give low values 1.02 | locus YCR088W, strain abp1, hits give low values 1.02 | locus YDL005C, strain med2, hits give low values 1.01 | locus YDL035C, strain GPR1, hits give low values 1.01 | locus YDL040C, strain nat1, hits give low values 1.01 | locus YDL074C, strain BRE1, hits give low values 1.02 | locus YDL101C, strain DUN1, hits give low values 1 | locus YDL134C, strain PPH21, hits give low values 0.998 | locus YDL185W, strain tfp1, hits give low values 0.989 | locus YDL192W, strain arf1, hits give low values 0.998 | locus YDR001C, strain nth1, hits give low values 1.02 | locus YDR069C, strain doa4, hits give low values 1.03 | locus YDR101C, strain arx1, hits give low values 1.01 | locus YDR137W, strain rgp1, hits give low values 1 | locus YDR150W, strain NUM1, hits give low values 1.01 | locus YDR159W, strain sac3, hits give low values 0.995 | locus YDR162C, strain NBP2, hits give low values 1.01 | locus YDR195W, strain ref2 1.03 | locus YDR297W, strain sur2, hits give low values 1.01 | locus YDR318W, strain mcm21, hits give low values 0.996 | locus YDR334W, strain swr1, hits give low values 1.01 | locus YDR335W, strain msn5, hits give low values 1.01 | locus YDR388W, hits give low values 0.998 | locus YDR392W, strain spt3, hits give low values 1.01 | locus YDR502C, strain sam2, hits give low values 0.99 | locus YEL003W, strain gim4, hits give low values 1.02 | locus YEL037C, strain rad23, hits give low values 1.02 | locus YEL061C, strain CIN8 (second series), hits give low values 1.02 | locus YEL061C, strain CIN8, hits give low values 1.01 | locus YER015W, strain faa2, hits give low values 1.02 | locus YER016W, strain bim1, hits give low values 1.01 | locus YER110C, hits give low values 1 | locus YER111C, strain swi4, hits give low values 1.03 | locus YER155C, strain BEM2 (second series), hits give low values 1.07 | locus YER155C, strain BEM2, hits give low values 0.997 | locus YER167W, strain BCK2, hits give low values 1.01 | locus YFR010W, strain ubp6, hits give low values 1.02 | locus YGL078C, strain dbp3, hits give low values 0.989 | locus YGL086W, strain mad1, hits give low values 0.994 | locus YGL167C, strain pmr1, hits give low values 1.01 | locus YGL173C, strain kem1, hits give low values 1.02 | locus YGL227W, strain vid30, hits give low values 1.02 | locus YGL240W, strain doc1, hits give low values 1.04 | locus YGL248W, strain PDE1, hits give low values 1.01 | locus YGL253W, strain hxk2, hits give low values 1.02 | locus YGR135W, strain pre9, hits give low values 0.998 | locus YGR252W, strain gcn5, hits give low values 0.935 | locus YHR013C, strain ard1, hits give low values 1.07 | locus YHR027C, strain rpn1, hits give low values 1.01 | locus YHR030C, strain SLT2, hits give low values 1.01 | locus YHR079C, strain IRE1 (second series), hits give low values 0.996 | locus YHR079C, strain IRE1, hits give low values 1.04 | locus YHR094C, strain hxt1, hits give low values 0.998 | locus YHR129C, strain ARP1, hits give low values 1.01 | locus YHR142W, strain chs7, hits give low values 1.03 | locus YHR200W, strain rpn10, hits give low values 0.997 | locus YIL066C, strain RNR3, hits give low values 1.02 | locus YIL073C, strain SPO22, hits give low values 1.02 | locus YIL125W, strain kgd1, hits give low values 1 | locus YIR030C, strain dcg1, hits give low values 1.01 | locus YJL092W, strain hpr5, hits give low values 1.03 | locus YJL095W, strain BCK1 (second series), hits give low values 1.01 | locus YJL095W, strain BCK1, hits give low values 1.01 and 1.02 | locus YJL115W, strain asf1, hits give low values 1.03 | locus YJL129C, strain trk1, hits give low values 1.06 | locus YJL134W, strain LCB3, hits give low values 1.01 | locus YJL154C, strain vps35, hits give low values 1.02 | locus YJL164C, strain tpk1, hits give low values 1.02 | locus YJL166W, strain qcr8, hits give low values 1.02 | locus YJL168C, strain set2, hits give low values 0.994 | locus YJL187C, strain SWE1 (second series), hits give low values 1.01 | locus YJR043C, strain POL32, hits give low values 1 | locus YJR066W, strain TOR1, hits give low values 0.975
